About 83,000 compounds went through this panel and 20% of them were active in at least one assay; those are over-represented in the sample as a whole.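 48-hour exposure, single concentration, 96-well plates; percent growth endpoint where 0 means no net growth. Active: below 10.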 Calls of active or inactive are those of the source.

The experiment relates to NCI-H322M lung. As to the kind of experiment: NCI-60 one-dose screen, 48 h (100 = growth as untreated, 0 = no growth, -100 = all killed). Conditions: 10 µM unless noted. As to the method: Growth inhibition of the NCI-H322M human Non-Small Cell Lung tumor cell line is measured as a screen for anti-cancer activity. Cells are grown in 96 well plates and exposed to the test compound for 48 hours. Compounds are tested at a single concentration, which is 10^-5 M for most compounds. The reported endpoint is percent growth (GI% or GIPRCNT), where numbers from 0 - 100% represent growth inhibition, and numbers from -100% - 0 represent cell death. For example, a value of 40 represents 60% growth inhibition. A value of 0 means no net growth occurred over the course of the experiment. A value of -40 indicates 40% of cells at the beginning of the experiment died by the end of the experiment. A value of -100 means all cells are dead at the end of the experiment.
NCI-60 Human Tumor Cell Lines Screen was performed using the standard one-dose NCI protocol, which is described in more detail at https://dtp.cancer.gov/discovery_development/nci-60/default.htm.
Compounds with GIPRCNT values below 10 were considered active. Activity score was based on GIPRCNT using the following formula: […]
Score is 0 for GIPRCNT values of 100 or above, 50 for GIPRCNT values of 0, and 100 for GIPRCNT values of -100.
For the molecule `Nc1n[nH]c2cccc(C#Cc3cccc(NC(=O)c4cc(F)cc(C(F)(F)F)c4)c3)c12`, the growth was 93.9% (inactive).

For the molecule `CCOC(=O)c1csc(NC(=O)COc2ccc(/C=C3\Oc4ccccc4C3=O)cc2)n1`, the growth is 95.4% (inactive).

For the molecule `CCC(C(=O)[C@@H](C)[C@@H](O)[C@H](C)[C@@H]1O[C@@H]([C@@H](CC)C(=O)ONC(=O)c2ccccc2)CC[C@@H]1C)[C@H]1O[C@]2(C=CC(=O)[C@]3(CC[C@@](C)([C@H]4CC[C@](O)(CC)[C@H](C)O4)O3)O2)[C@H](C)C[C@@H]1C` (stereo not given in full), the growth is 37.4% (inactive).

Consider `CCCCNC(=O)CC1=C(C)/C(=C/c2[nH]c(-c3ccc[nH]3)cc2OC)N=C1C`, for which the growth was 50% (inactive).

For the molecule `Oc1c(Br)cc(Br)c2ccc(Cn3cc(-c4ccccc4C(F)(F)F)nn3)nc12`, the growth was 104% (inactive).

For the molecule `C=C(CBr)[C@@H]1CC[C@]2(C(=O)O)CC[C@]3(C)[C@H](CC[C@@H]4[C@@]5(C)CCC(=O)C(C)(C)[C@@H]5CC[C@]43C)[C@@H]12`, the growth was 92.2% (inactive).

Consider `CCN1CCN(C(=O)[C@]23CCC(C)(C)C[C@@H]2C2=CC[C@@H]4[C@@]5(C)CCC(=O)C(C)(C)[C@@H]5CC[C@@]4(C)[C@]2(C)CC3)CC1`, for which the growth is 81.2% (inactive).

On to `COc1ccc(Nc2ncc(Br)c(NCCCNC(=O)c3cccs3)n2)cc1`, for which the growth was 56.5% (inactive).

As for `Cc1ccc(NC(=O)Cn2cc(CN3CCN(c4ccnc5cc(Cl)ccc45)CC3)nn2)cc1`, the growth was 97.7% (inactive).

Regarding `CCOc1nc(-c2ccccc2)cc2c(O)c(C(=O)N/N=C/c3ccccc3)[nH]c(=O)c12`, the growth was 128% (inactive).

In the case of `CCOC(=O)c1c(NC(=O)c2cccc(C(F)(F)F)c2)sc2c(CN(C)C)c(O)ccc12`, the growth is 70.9% (inactive).

As for `C=CCN=c1sc2c(n1NC(=O)c1cc3ccc1CCc1ccc(cc1)CC3)C(=O)c1ccccc1C2=O`, the growth is 67.8% (inactive).

Consider `COC(=O)/C=C1/SC(=Nc2ccc(C(F)(F)F)cc2)N(CCc2c[nH]c3ccc(O)cc23)C1=O`, for which the growth was 6.96% (active).

With `COc1cc2ncnc(Nc3ccc(F)c(Cl)c3)c2cc1OCC(=O)N1CCN(c2ccccc2)CC1`, the growth is 34% (inactive).

For `COc1ccc(NC(=O)c2sc3nc(C)c(C(=O)/C=C/c4ccccc4)cc3c2N)cc1`, the growth is 13.1% (inactive).

With `COc1ccccc1N1CCCCC1`, the growth was 108% (inactive).

Consider `Cc1ccc2c(c1)=C/C(=C\c1cc(-c3ccccc3)oc1O)C(=O)N=2`, for which the growth was 104% (inactive).

`CCOC(=O)C1=C(c2ccccc2)N=C2SC=C(c3ccc(Cl)cc3)N2C1c1ccc(Br)cc1` (stereo not given): the growth was 90.9% (inactive).

Take `Oc1c(I)cc(I)cc1CNCCN(Cc1ccccn1)Cc1ccccn1`: the growth is -30.4% (active).

As for `NC(=O)c1c(NC(=O)c2ccc3ccccc3c2)sc2c1CCC(=O)C2`, the growth was 94.9% (inactive).

As for `N=C(N)c1ccc(-c2ccc(-c3ccc(Cl)cc3Cl)s2)cc1`, the growth is 13.9% (inactive).

As for `CC1=C([Se]CC(OC(=O)CC[Se]c2ccccc2)C(=O)NC(C)(C)C)C(=O)c2ccccc2C1=O` (stereo not given), the growth is -51.9% (active).

With `O=C1Nc2ccccc2/C1=C/c1cccn1CCCCn1c2ccccc2c(=O)c2ccccc21`, the growth was 101% (inactive).

For the molecule `COC1=CC(c2ccc[nH]2)=N/C1=C\c1[nH]c(C)c(C(=O)OC(C)C)c1C`, the growth is -28.2% (active).

In the case of `COC(CC(F)F)c1cn(S(=O)(=O)c2ccc(C)cc2)c2ccccc12` (stereo not given), the growth was 27.8% (inactive).

`CN(C)S(=O)(=O)c1cccc(C(=O)Nc2nc(-c3ccc(F)c(F)c3)cs2)c1`: the growth is 106% (inactive).

Turning to `CSc1oc(C)nc1[P+](c1ccccc1)(c1ccccc1)c1ccccc1`, the growth is 99% (inactive).

With `NC(=O)c1cccc(-n2ccc3cc(NC(=O)c4ccc(N5CCOCC5)c(C(F)(F)F)c4)ccc32)n1`, the growth was 57.1% (inactive).

For `O=C(O)CCCN1C(=O)/C(=C/c2cn(-c3ccccc3)nc2-c2ccc([N+](=O)[O-])cc2)SC1=S`, the growth is 44.1% (inactive).

As for `COC12C=C/C(=C(/C(=O)OCc3ccncc3)C(=O)CCCCCCCCC3(OC)C=C/C(=C(/C(=O)OCc4ccncc4)C(=O)CCCCCCCC1)O3)O2`, the growth is -63.2% (active).

With `O=c1c2cccc3c(N4CCCC4)ccc(c32)c2nc3ccccc3n12`, the growth was 95.1% (inactive).

Turning to `Clc1cccc(Nc2ncnc3ccc(-c4cnc5[nH]ccc5c4)cc23)c1`, the growth was 18.7% (inactive).

For `CCCCn1c(=O)[nH]c(N)c([C@@H]2c3c([nH]c(=O)n(CCCC)c3=O)Oc3ccc4ccccc4c32)c1=O`, the growth is 74.9% (inactive).

As for `COc1ccc(C(=O)N2c3ccccc3Sc3ccccc32)c(OC)c1`, the growth was 62.2% (inactive).

Take `Cc1c[n+](Cc2ccc3ccccc3c2)cn1Cc1ccc2ccccc2c1`: the growth was 65.7% (inactive).

Consider `CC(C)=CC(=O)OCC(=O)O[C@@H]1C[C@]2(C(C)C)O[C@@]1(C)[C@@H]1CC[C@@H](C)[C@H]1[C@@H]2OC(=O)/C=C/c1ccccc1`, for which the growth is 90.7% (inactive).

With `Cn1cc(C(=O)c2nc(-c3c[nH]c4ccccc34)no2)c2cc(F)ccc21`, the growth was 62.3% (inactive).

For the molecule `COc1ccc(C(=O)Nc2cccc(-c3cc(=O)c4c(OC)c(OC)c(OC)cc4o3)c2)cc1`, the growth was 55.1% (inactive).

As for `Cc1cc(C)c2c(c1)N(C)c1ncnc(-n3cnc4cc(C)ccc43)c1CC2C` (stereo not given), the growth is 48.5% (inactive).

With `CCN(CC)CCn1c2ccc(O)cc2c2sc3cc(O)ccc3c(=O)c21`, the growth is 30% (inactive).
